Measured values published in PubChem BioAssay AID1159580 (chemical genetic matrix, 2015).
Values joined by “and” are separate entries in the source; they are usually repeats but may differ in a detail not shown here. Equal values may be shown once. In all, about 5,500 compounds went through this assay and about 2,000 (36%) were called active. Not shown: some 18% with an inconclusive outcome. Cut-off read from the data, not from the text of the source: active = normalized growth mostly below about 0.91 (no sharp cut-off); inconclusive = no clear call, values can overlap the other calls; inactive = mostly above about 0.92. This is one part of the list.

Assay: chemical genetic growth profiling, strain panel (AID 1159580);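 note: tested at 20 µM; growth read once vehicle control cultures reached saturation at 30 °C; 1 = growth at the plate median or of vehicle wells; lower values mean less growth of the strain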
Conditions: S. cerevisiae deletion strains, growth OD

Measured: normalized growth

C[C@H]1O[C@@H](O[C@H]2[C@@H](O)C[C@H](O[C@H]3[C@@H](O)C[C@H](O[C@H]4CC[C@]5(C)C6CC[C@]7(C)[C@@H](C8=CC(=O)OC8)CC[C@]7(O)C6CC[C@@H]5C4)O[C@@H]3C)O[C@@H]2C)C[C@H](O)[C@@H]1O (some centres not stated)
inactive: locus YAL021C, strain ccr4, stronger effect = lower value 0.984 | locus YAL026C, strain drs2, stronger effect = lower value 0.965 | locus YAL030W, strain snc1, stronger effect = lower value 0.964 | locus YBL061C, strain skt5, stronger effect = lower value 0.975 | locus YBR009C, strain hhf1, stronger effect = lower value 0.968 | locus YBR021W, strain FUR4, stronger effect = lower value 0.968 | locus YBR023C, strain chs3, stronger effect = lower value 0.957 | locus YBR171W, strain sec66, stronger effect = lower value 0.98 | locus YBR229C, strain ROT2, stronger effect = lower value 0.982 | locus YBR231C, strain swc5, stronger effect = lower value 0.979 | locus YBR279W, strain paf1, stronger effect = lower value 0.967 | locus YCL011C, strain gbp2, stronger effect = lower value 0.951 | locus YCL016C, strain dcc1, stronger effect = lower value 0.921 | locus YCL029C, strain bik1, stronger effect = lower value 0.976 | locus YCL061C, strain MRC1, stronger effect = lower value 1.01 | locus YCL069W, strain vba3, stronger effect = lower value 0.969 | locus YCR088W, strain abp1, stronger effect = lower value 0.99 | locus YDL005C, strain med2, stronger effect = lower value 1.01 | locus YDL035C, strain GPR1, stronger effect = lower value 1.03 | locus YDL040C, strain nat1, stronger effect = lower value 0.975 | locus YDL074C, strain BRE1, stronger effect = lower value 0.982 | locus YDL101C, strain DUN1, stronger effect = lower value 0.987 | locus YDL134C, strain PPH21, stronger effect = lower value 1.02 | locus YDL185W, strain tfp1, stronger effect = lower value 1 | locus YDL192W, strain arf1, stronger effect = lower value 1 | locus YDR001C, strain nth1, stronger effect = lower value 0.968 | locus YDR069C, strain doa4, stronger effect = lower value 1.02 | locus YDR101C, strain arx1, stronger effect = lower value 1.01 | locus YDR137W, strain rgp1, stronger effect = lower value 0.976 | locus YDR159W, strain sac3, stronger effect = lower value 0.948 | locus YDR162C, strain NBP2, stronger effect = lower value 1.01 | locus YDR195W, strain ref2 1.03 | locus YDR297W, strain sur2, stronger effect = lower value 0.986 | locus YDR318W, strain mcm21, stronger effect = lower value 0.989 | locus YDR334W, strain swr1, stronger effect = lower value 0.983 | locus YDR335W, strain msn5, stronger effect = lower value 0.984 | locus YDR388W, stronger effect = lower value 0.986 | locus YDR392W, strain spt3, stronger effect = lower value 0.931 | locus YDR502C, strain sam2, stronger effect = lower value 0.993 | locus YEL003W, strain gim4, stronger effect = lower value 0.989 | locus YEL037C, strain rad23, stronger effect = lower value 0.976 | locus YEL061C, strain CIN8 (second series), stronger effect = lower value 0.971 | locus YEL061C, strain CIN8, stronger effect = lower value 0.999 | locus YER015W, strain faa2, stronger effect = lower value 0.977 | locus YER016W, strain bim1, stronger effect = lower value 0.98 | locus YER110C, stronger effect = lower value 0.989 | locus YER111C, strain swi4, stronger effect = lower value 0.969 | locus YER155C, strain BEM2 (second series), stronger effect = lower value 1.03 | locus YER155C, strain BEM2, stronger effect = lower value 0.988 | locus YER167W, strain BCK2, stronger effect = lower value 1 | locus YFR010W, strain ubp6, stronger effect = lower value 1 | locus YGL078C, strain dbp3, stronger effect = lower value 0.983 | locus YGL086W, strain mad1, stronger effect = lower value 1.02 | locus YGL167C, strain pmr1, stronger effect = lower value 1 | locus YGL173C, strain kem1, stronger effect = lower value 0.972 | locus YGL227W, strain vid30, stronger effect = lower value 0.989 | locus YGL240W, strain doc1, stronger effect = lower value 1.05 | locus YGL248W, strain PDE1, stronger effect = lower value 0.959 | locus YGR135W, strain pre9, stronger effect = lower value 0.965 | locus YGR252W, strain gcn5, stronger effect = lower value 0.967 | locus YHR013C, strain ard1, stronger effect = lower value 0.984 | locus YHR027C, strain rpn1, stronger effect = lower value 0.996 | locus YHR030C, strain SLT2, stronger effect = lower value 1 and 1.02 | locus YHR079C, strain IRE1 (second series), stronger effect = lower value 0.982 | locus YHR079C, strain IRE1, stronger effect = lower value 1.03 | locus YHR094C, strain hxt1, stronger effect = lower value 0.978 | locus YHR129C, strain ARP1, stronger effect = lower value 1 | locus YHR142W, strain chs7, stronger effect = lower value 0.926 | locus YHR200W, strain rpn10, stronger effect = lower value 0.999 | locus YIL066C, strain RNR3, stronger effect = lower value 0.993 | locus YIL073C, strain SPO22, stronger effect = lower value 0.936 | locus YIL125W, strain kgd1, stronger effect = lower value 0.985 | locus YIR030C, strain dcg1, stronger effect = lower value 0.976 | locus YJL092W, strain hpr5, stronger effect = lower value 0.981 | locus YJL095W, strain BCK1 (second series), stronger effect = lower value 0.991 | locus YJL095W, strain BCK1, stronger effect = lower value 0.953 and 1.05 | locus YJL115W, strain asf1, stronger effect = lower value 0.965 | locus YJL129C, strain trk1, stronger effect = lower value 0.988 | locus YJL134W, strain LCB3, stronger effect = lower value 0.995 | locus YJL154C, strain vps35, stronger effect = lower value 0.979 | locus YJL164C, strain tpk1, stronger effect = lower value 0.962 | locus YJL166W, strain qcr8, stronger effect = lower value 1.03 | locus YJL168C, strain set2, stronger effect = lower value 0.981 | locus YJL187C, strain SWE1 (second series), stronger effect = lower value 0.974 | locus YJR043C, strain POL32, stronger effect = lower value 1.04 | locus YJR066W, strain TOR1, stronger effect = lower value 0.958 | locus YKL009W, strain mrt4, stronger effect = lower value 0.978 | locus YKL068W, stronger effect = lower value 0.989 | locus YKL085W, strain MDH1 (second series), stronger effect = lower value 0.963 | locus YKL085W, strain MDH1, stronger effect = lower value 0.963 | locus YKL160W, strain elf1, stronger effect = lower value 0.985 | locus YKR001C, strain vps1, stronger effect = lower value 0.976 | locus YKR026C, strain gcn3, stronger effect = lower value 0.977 | locus YKR091W, strain srl3, stronger effect = lower value 0.967 | locus YLL001W, strain dnm1, stronger effect = lower value 0.989 | locus YLL026W, stronger effect = lower value 0.977 | locus YLL041C, strain sdh2, stronger effect = lower value 0.981 | locus YLR027C, strain aat2, stronger effect = lower value 0.979 | locus YLR039C, strain RIC1, stronger effect = lower value 0.999 | locus YLR058C, strain SHM2, stronger effect = lower value 0.978 | locus YLR102C, strain apc9, stronger effect = lower value 0.979 | locus YLR113W, strain HOG1, stronger effect = lower value 1.03 | locus YLR221C, strain rsa3, stronger effect = lower value 0.954 | locus YLR258W, strain gsy2, stronger effect = lower value 0.96 | locus YLR262C, strain YPT6 (second series), stronger effect = lower value 0.997 | locus YLR262C, strain YPT6, stronger effect = lower value 0.992 | locus YLR268W, strain sec22, stronger effect = lower value 0.988 | locus YLR320W, strain mms22, stronger effect = lower value 0.928 | locus YLR330W, strain CHS5, stronger effect = lower value 1 | locus YLR342W, strain FKS1 (second series), stronger effect = lower value 1.04 | locus YLR342W, strain FKS1, stronger effect = lower value 1 | locus YLR357W, strain rsc2, stronger effect = lower value 1.07 | locus YLR370C, strain arc18, stronger effect = lower value 0.956 | locus YLR371W, strain rom2, stronger effect = lower value 0.98 | locus YLR384C, strain iki3, stronger effect = lower value 0.954 | locus YLR418C, strain cdc73, stronger effect = lower value 0.928 | locus YML016C, strain PPZ1, stronger effect = lower value 1 | locus YML032C, strain rad52, stronger effect = lower value 0.996 | locus YML120C, strain ndi1, stronger effect = lower value 0.992 | locus YML124C, strain tub3, stronger effect = lower value 0.975 | locus YMR058W, strain fet3, stronger effect = lower value 1 | locus YMR078C, strain ctf18, stronger effect = lower value 0.967 | locus YMR125W, strain sto1, stronger effect = lower value 0.997 | locus YMR129W, stronger effect = lower value 0.973 | locus YMR205C, strain PFK2, stronger effect = lower value 0.924 | locus YMR223W, strain ubp8, stronger effect = lower value 0.966 | locus YMR231W, strain pep5, stronger effect = lower value 0.992 | locus YMR307W, strain GAS1, stronger effect = lower value 1.1 | locus YNL067W, strain RPL9B, stronger effect = lower value 0.981 | locus YNL071W, strain lat1, stronger effect = lower value 0.979 | locus YNL153C, strain GIM3, stronger effect = lower value 0.983 | locus YNL183C, strain NPR1, stronger effect = lower value 0.984 | locus YNL209W, strain ssb2, stronger effect = lower value 0.977 | locus YNL233W, strain BNI4, stronger effect = lower value 0.977 | locus YNL248C, strain rpa49, stronger effect = lower value 0.979 | locus YNL250W, strain rad50, stronger effect = lower value 0.997 | locus YNL271C, strain bni1, stronger effect = lower value 0.973 | locus YNL298W, strain CLA4, stronger effect = lower value 0.984 | locus YNL307C, strain MCK1, stronger effect = lower value 0.978 | locus YNL322C, strain KRE1 (second series), stronger effect = lower value 0.972 | locus YNR049C, strain mso1, stronger effect = lower value 0.977 | locus YNR052C, strain pop2, stronger effect = lower value 0.999 | locus YOL006C, strain TOP1, stronger effect = lower value 0.896 | locus YOL012C, strain htz1 0.968 | locus YOL147C, strain pex11, stronger effect = lower value 0.984 | locus YOR001W, strain rrp6, stronger effect = lower value 1.03 | locus YOR061W, strain CKA2, stronger effect = lower value 0.994 | locus YOR069W, strain VPS5, stronger effect = lower value 0.994 | locus YOR070C, strain gyp1, stronger effect = lower value 0.968 | locus YOR080W, strain dia2, stronger effect = lower value 0.982 | locus YOR083W, strain WHI5, stronger effect = lower value 0.967 | locus YOR106W, strain vam3, stronger effect = lower value 1 | locus YOR136W, strain idh2, stronger effect = lower value 0.985 | locus YOR144C, strain elg1, stronger effect = lower value 0.985 | locus YOR184W, strain ser1, stronger effect = lower value 0.963 | locus YOR231W, strain MKK1, stronger effect = lower value 1.01 | locus YOR265W, strain rbl2, stronger effect = lower value 0.988 | locus YOR270C, strain vph1, stronger effect = lower value 0.89 | locus YOR290C, strain snf2, stronger effect = lower value 0.944 | locus YOR316C, strain cot1, stronger effect = lower value 0.977 | locus YPL051W, strain arl3, stronger effect = lower value 1.01 | locus YPL078C, strain atp4, stronger effect = lower value 1.02 | locus YPL106C, strain sse1, stronger effect = lower value 0.989 | locus YPL240C, strain hsp82, stronger effect = lower value 0.999 | locus YPL241C, strain CIN2, stronger effect = lower value 1 | locus YPL256C, strain CLN2, stronger effect = lower value 1.02 | locus YPR119W, strain clb2, stronger effect = lower value 0.981 | locus YPR141C, strain kar3, stronger effect = lower value 0.953 | locus YPR163C, strain tif3, stronger effect = lower value 0.981 | locus YPR167C, strain met16, stronger effect = lower value 0.989 | strain wtn01, stronger effect = lower value 1
active: locus YGL253W, strain hxk2, stronger effect = lower value 0.761
